Screening data from PubChem BioAssay.
In the library only some 8.7% were active in any assay of this set; here they are far more common.
JMJD2A Tudor inh – inhibitors of human JMJD2A Tudor domain | O75164 | AlphaScreen JMJD2A-Tudor / H3K4me3 peptide binding | Potency, µM (series often up to 114 µM), for inactives: at the highest dose activity change, negative = inhibition, usual class: inhibitors | 390,000 compounds, 4.4% hits | AID 504339; further: on the % scale 0 is the no-effect control and ±100 the full control effect; nearly all actives have a fitted effect of over 50% in size
G9a inh – G9a (human) methyltransferase inhibition. AID 504332. 350,000 compounds, 8.8% hits. Q96KQ7. G9a H3K9 monomethylation, AlphaScreen, 2 h. Potency, µM (top dose mostly 102 µM), for the others: at the top dose activity, negative = inhibition, usual class: inhibitors; further: on the % scale 0 is the no-effect control and ±100 the full control effect; nearly all actives have a fitted effect of over 75% in size
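Using a bead-based AlphaScreen, monomethylated H3K9 product from 2 h room-temperature reactions (G9a 20 nM, peptide 500 nM, SAM 20 uM) was detected with 0.5 ug/mL rabbit anti-H3K9me1 antibody.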
ALOX12 inh – blocks human arachidonate 12S-lipoxygenase | AID 1671190 | 580,000 compounds, 1.1% hits | Potency, µM (highest dose often 108 µM), for inactives: at the top dose activity change, negative = inhibition, usual class: inhibitors | purified 12hLO, xylenol orange hydroperoxide absorbance; further: on the % scale 0 is the no-effect control and ±100 the full control effect
Target sequence (P18054 whole entry, looked up): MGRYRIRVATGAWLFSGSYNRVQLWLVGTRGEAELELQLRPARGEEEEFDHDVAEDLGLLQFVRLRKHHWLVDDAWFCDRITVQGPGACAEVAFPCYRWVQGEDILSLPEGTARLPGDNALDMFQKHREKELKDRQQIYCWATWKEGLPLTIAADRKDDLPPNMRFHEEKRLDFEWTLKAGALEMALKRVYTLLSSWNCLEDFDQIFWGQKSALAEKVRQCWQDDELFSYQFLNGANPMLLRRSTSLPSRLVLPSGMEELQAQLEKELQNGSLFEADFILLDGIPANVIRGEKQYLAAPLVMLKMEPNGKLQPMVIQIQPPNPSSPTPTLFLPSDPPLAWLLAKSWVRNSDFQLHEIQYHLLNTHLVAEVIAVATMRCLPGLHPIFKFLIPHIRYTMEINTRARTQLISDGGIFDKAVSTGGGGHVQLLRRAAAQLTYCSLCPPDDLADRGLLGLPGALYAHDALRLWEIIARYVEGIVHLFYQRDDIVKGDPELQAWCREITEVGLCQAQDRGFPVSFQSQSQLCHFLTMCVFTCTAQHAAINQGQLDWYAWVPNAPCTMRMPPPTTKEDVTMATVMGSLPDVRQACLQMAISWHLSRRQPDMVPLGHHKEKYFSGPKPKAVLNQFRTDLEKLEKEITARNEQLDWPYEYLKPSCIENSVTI
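Purified human 12hLO at 150 nM in 25 mM Hepes, 0.01% Triton X-100, pH 7.0, preincubated 15 min at room temperature with compound. Reaction started with 40 uM arachidonic acid, 30 min at room temperature. Hydroperoxide measured by Fe-xylenol orange, 573/405 nm absorbance ratio.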
HP1b chromo inh – inhibitors of HP1-beta chromodomain binding to methylated histone tails; P83916; AlphaScreen HP1-beta / biotin-H3K9me3 peptide binding; Potency, µM (highest dose often 114 µM), for inactives: top-dose activity change, negative = inhibition, actives largely listed as inhibitors; 390,000 compounds, 0.56% hits; AID 540317; further: nearly all actives have a fitted effect of over 70% in size
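HP1-beta protein (50 nM final) preincubated 30 min at room temperature with biotinylated H3(1-18)K9me3 peptide (50 nM) in PBS pH 7.4, 0.01% Tween-20, then compound added for 30 min. AlphaScreen streptavidin donor/nickel chelate acceptor beads (10 ug/mL final), 30 min dark, luminescence read.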
Sfp inh – inhibitors of Bacillus subtilis Sfp phosphopantetheinyl transferase; 310,000 compounds, 3.5% hits; Biochemical Sfp PPTase activity, qHTS; Potency, µM, for the others: largest response in the series, negative = inhibition, most hits filed as inhibitors;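 further: the enzyme is Sfp with the accession as filed and its product quenches rhodamine fluorescence; 0% = enzyme reaction without inhibitor and -100% = no enzyme wells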
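With Hepes-Na pH 7.6 buffer containing 10 mM MgCl2, Sfp (15 nM) modified BHQ-2-YbbR (12.5 uM) using rhodamine-CoA (5 uM). Two reads 30 minutes apart at 525/598 nm yielded each well's rate.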
BAZ2B block – blocks human BAZ2B; AID 504333; Potency, µM (highest dose often 114 µM), for inactives: at the top dose activity change, negative = inhibition, hits mostly inhibitors; 360,000 compounds, 4.4% hits; Q9UIF8; AlphaScreen BAZ2B-H3K14Ac peptide displacement; further: on the % scale 0 is the no-effect control and ±100 the full control effect; nearly all actives have a fitted effect of over 60% in size
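Inhibition is scored as reduced AlphaScreen emission. The BAZ2B/b-H3(5-23)K14Ac complex (50 nM each) in PBS pH 7.4, 0.01% Tween-20 meets compound (up to 110 uM) for 30 min at RT before bead addition.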
* marks the source's active call; other numbers are inactive results; ? = inconclusive; / = no result given; ! = a repeat was not active; [ ] = dose if it differs, or a comment. The call rests on the fitted dose curve; in most records, active means well fitted curve in the direction sought with a large enough effect; inconclusive means small, poorly fitted or top-dose-only effect, or another doubt; inactive means no such curve, though single readings can be large; an effect the other way counts as inactive or inconclusive. Potency means the concentration at half of the fitted maximal effect.

SMILES	JMJD2A Tudor inh	G9a inh	ALOX12 inh	HP1b chromo inh	Sfp inh	BAZ2B block
COc1ccc2[nH]c(N=Nc3ccccc3C)c(O)c2c1	45µM*	13µM*	?	-12%	-10%	?
Cc1ccc(CN2CCN(/N=C/c3cc([N+](=O)[O-])ccc3Cl)CC2)cc1	35µM*	?	-24%	?	-7%	32µM*
Cc1ccc(/C=N/NC(=O)Cn2nnc(N)n2)o1	-8%	45µM*	0%	28%	-8%	-3%
Cc1ccc(S(=O)(=O)NCc2ccncc2)c(C)c1C	-19%	/	-5%	21%	45µM*	1%
CN1CCc2c([nH]c3ccccc23)C12CCN(C(=O)c1cccn1C)CC2	/	/	26%	/	/	/
Cc1ccc(NC(=S)/C(=C(\[O-])c2ccc(F)cc2)[n+]2ccccc2)cc1	?	13µM*	-21%	?	45µM*	?
Cn1cccc1Cc1nnc(SCC(=O)N2CCCC2)n1CCc1ccccc1	-26%	?	14%	12%	15%	?
COc1ccccc1CNC(=O)C12CC3CC(CC(C3)C1)C2	79µM*	/	?	10%	11%	38%
N#CC1(NC(=O)COc2ccc(S(=O)(=O)N3CCCC3)cc2[N+](=O)[O-])CCCCC1	-14%	14µM*	-17%	1%	/	-23%
c1ccc(-c2cnnc(-c3ccccn3)n2)cc1	11µM*	/	-16%	34%	/	/
CCOC(=O)c1c(N)sc2c1CCC1C(=O)N(C3CCCCC3)C(=O)C21 (stereo unspecified)	-25%	?	?	-26%	20µM*	-6%
CCN1CCc2nc3sc(C(=O)c4ccc(F)cc4)c(N)c3cc2C1	?	?	?	12%	/	?
Cc1ccc(Cn2c(C3CCN(C(=O)c4ccc(C#N)cc4)CC3)n[nH]c2=O)cc1	/	/	6.3µM*	/	/	/
CCCNC(=O)N1CCCC(c2nc(C3CCOCC3)no2)C1 (stereo unspecified)	/	/	-8%	/	/	/
CC(=O)Nc1cccc(-c2ccc3ncn(Cc4ccccn4)c(=O)c3n2)c1	/	/	-1%[176 µM]	/	/	/
CCN(CC)CCNC(=O)C12CCCC=C1N(c1ccccc1)C(=O)CC2 (stereo unspecified)	/	/	209%	/	/	/
C=CCOc1c(Br)cc(CNc2ccc(NC(=O)C(C)C)c(OC)c2)cc1OCC	?	6.3µM*	4%	-2%	?	22%
O=C(O)CCc1ccc(-c2cccs2)n1CC1CCCO1 (stereo unspecified)	?	18µM*	-28%	-2%	-20%	-33%
NC(=O)Cc1nc2scc(-c3ccccc3)c2c(=O)[nH]1	-10%	14µM*	?	-6%	79µM*	-19%
Cc1ccc(NC(=O)c2nn(-c3ccccc3)c(=O)c3ccccc23)c(O)c1	/	/	-2%	/	/	/
COc1ccc(COc2ccc(C#N)cc2)c(Br)c1OC	/	/	18%	/	/	/
Cc1ccc(NC(=O)c2ccc(Cn3cc(Cl)cn3)o2)c(C)c1	/	/	0%	/	-5%	-6%
CSc1nc(-c2ccco2)nn1S(=O)(=O)c1ccc(C)cc1	-12%	40µM*	-111%	3%	45µM*	-7%
O=C(O)c1ccccc1CSc1ncccc1C(=O)O	20µM*	20µM*	-19%	3%	45µM*	-26%
CCc1cc2c(NCCN3CCCCC3)ncnc2s1	?	50µM*	?	28%	-2%	4%
SMILES	JMJD2A Tudor inh	G9a inh	ALOX12 inh	HP1b chromo inh	Sfp inh	BAZ2B block
Cc1ccc(-n2nnnc2SC(C(=O)N2CCCC2)c2ccccc2)cc1C (stereo unspecified)	/	/	10%	/	/	/
CC(C)(C)c1ccc(C(=O)NC(=S)NCc2cccnc2)cc1	?	?	?	-10%	-15%	30%
CN1CCN(c2cc(N3CCN(C(=O)c4ccco4)CC3)c3c4c(onc24)-c2ccccc2C3=O)CC1	40µM*	35µM*	/	?	16µM*	16µM*
CCCN(C)Cc1ccc(C(=O)OC)cc1	/	/	2%	/	/	/
Cn1nnc(NC(=S)NC(=O)c2ccc3ccccc3c2)n1	/	/	11µM*	/	/	/
COc1ccc(NC(=O)CSc2nc(SC)ns2)cc1	-4%	-12%	8%	43%	-6%	-1%
COc1ccc(OCC(=O)NC(=S)Nc2ccc(N3CCOCC3)c(Cl)c2)cc1	-25%	?	/	-18%	-26%	?
COc1ccc(/C=C2/SC(=S)N(NS(=O)(=O)c3ccc(C)cc3)C2=O)cc1	?	?	?	?	-10%	40µM*
CCCCc1c(C)c(C#N)c2nc3ccccc3n2c1Nc1c(C)n(C)n(-c2ccccc2)c1=O	10%	17%	0%	72%	-6%	-34%
NC(=O)NNC(=O)Nc1ccccc1	/	/	37%	/	/	/
O=C(O)c1ccccc1N/N=C/C1=C(N2CCOCC2)C(=C\c2ccccc2)/CC1	?	/	?	?	-12%	50µM*
COc1ccc(-c2nnc(SCC(=O)Nc3ccccc3)[nH]c2=O)cc1	/	/	42%	/	/	/
O=C(CCCCCC(=O)N(CCO)CCO)N(CCO)CCO	-12%[11.4 µM]	40µM*	25%	32%	17%	-2%
O=C(O)CN(CCO)CCN(CC(=O)O)CC(=O)O	/	17%	/	/	14%	11%
COc1ccc(CC(=O)Nc2ccc3c(C)cc(=O)oc3c2)cc1OC	-10%	-4%[59 µM]	9%	10%	11%	1%
CN1C[C@H](O)C[C@H]1c1nnc2n1CCN(C(=O)c1cccs1)CC2	/	/	0%	/	/	/
CCn1c(-c2cccn(Cc3ccc(Cl)cc3Cl)c2=O)n[nH]c1=S	-32%[11.4 µM]	8.9µM*	-3%	-9%	-21%	5%
CCn1cnc2cc(NCc3ccccc3Cl)ccc21	?	45µM*	6%	?	-1%	?
COc1cccc(CC(=O)N[C@@H]2C[C@H](Cn3cc(CN(C)C)nn3)[C@@H](O)[C@H]2O)c1	/	/	20%	/	/	/
Cc1cc(OCC(=O)Nc2cnn(CCCC(=O)O)c2)ccc1Cl	-4%	14µM*!	?	46%	-2%	-31%
CN(CC(=O)Nc1ccc2c(c1)CCC2)CC(=O)Nc1ccccc1Br	14µM*	7%	1%	21%	7%	12%
Cc1c(C(=O)O)cccc1-c1ccc(/C=C2/NC(=O)N(c3ccccc3)C2=O)o1	-5%	?	-3%	28%	-10%	-15%
